# Source: PubChem BioAssay (NCATS)
# “And” between values parts separate entries of the source, which are not always exact repeats. Identical values can stand only once. Values without a mark were called inactive. Inconclusive results are not listed. A call without a number means that no potency is given here. The source made the active and inactive calls. Unless noted, the call rests on the fitted dose curve; in most records, active means well fitted curve in the direction sought with a large enough effect; inconclusive means small, poorly fitted or top-dose-only effect, or another doubt; inactive means no such curve, though single readings can be large; an effect the other way counts as inactive or inconclusive.
# Assays:
# [1] = qHTS Assay for Identifying Gametocytocidal Compounds (AID 743244); further: potency means the concentration at half of the fitted maximal effect;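 on max response: actives lower the fluorescent signal which means gametocytes are killed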; conditions: P. falciparum 3D7 stage III-V gametocytes, alamarBlue, 72 h; max response: stronger effect = lower value
# How it was run: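 Using 20,000 stage III–V 3D7 gametocytes per well, compounds were incubated 72 h under 37 °C/5% CO2. Viability was then assessed by 24 h alamarBlue reduction, measured fluorometrically at 525/598 nm.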
# [2] = qHTS assay for cell viability of HEK293 cells (AID 743288); conditions: ATP luminescence (CellTiter-Glo), 18 h, stronger effect = lower value; further: nearly all actives have a fitted effect of over 50% in size
# How it was run: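 The Tox21 protocol used parental HEK293 cells treated for 18 h at 37 C with compounds delivered by pintool; ATP-coupled luminescence after 30 min at room temperature gave viability.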
# [3] = qHTS assay for cell viability of the p53RE-bla HCT-116 cell line (AID 743292); further: nearly all actives have a fitted effect of over 55% in size
# How it was run: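 ATP-based luminescent viability (CellTiter-Glo, 30 min RT) after 16 h compound treatment at 37 C of p53RE-bla HCT-116 cells, seeded at 4,000 cells/well and rested 5 h before dosing.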
# [4] = qHTS assay for measurement of the activity of small molecule inhibitors on Zika virus induced Caspase-3 activity in human astrocytoma cells (AID 1224859)
# How it was run: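 Inhibition of Zika-induced caspase-3/7 activity: SNB-19 cells, 1 h compound pretreatment, ZIKV 2 FFU/cell for 6 h at 37 C, Caspase-Glo luminescence read-out.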
# [5] = qHTS assay to identify small molecule inhibitors of chordoma cells - UCH-1 (AID 1259355); further: nearly all actives have a fitted effect of over 55% in size
# How it was run: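 Cells (800/well) were seeded and left overnight at 37 C, 5% CO2, then treated with drugs at 15 concentrations plus a combination mix of auranofin, camptothecin, doxorubicin, rubitecan and topotecan. Viability after 48hr was read by CellTiter-Glo luminescence.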
# [6] = qHTS assay to identify small molecule inhibitors of chordoma cells - UCH-2 (AID 1259356); further: series mostly up to about 46 µM
# [7] = P-glycoprotein substrates identified in KB-8-5-11 adenocarcinoma cell line, qHTS therapeutic library screen (AID 1346987); further: nearly all actives have a fitted effect of over 65% in size; further: potency means the concentration at half of the fitted maximal effect
# How it was run: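 P-gp-mediated resistance screen: KB-8-5-11 cells treated 72 h with compounds in dose-response. CellTiter-Glo viability.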
# [8] = molecular target: Hexokinase-4 (Homo sapiens) + Glucokinase regulatory protein (Homo sapiens) (UniProt P35557+Q14397); assay: qHTS assay for inhibitors of recombinant human GCK-GKRP interaction: HTRF assay (AID 743207)
# How it was run: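 Steps: dispense GCK–GKRP complex (5 nM each, GST- and FLAG-tagged) with 2 uM S6P; pin in compounds; add XL665/Eu-cryptate-labelled antibodies; incubate 60 min at room temperature; read time-resolved FRET at 665 and 615 nm.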
# [9] = Natriuretic polypeptide receptor (hNpr1) antagonism - Pilot counterscreen GloSensor control cell line (AID 1347045; calls by dose curve; further: series mostly up to about 38 µM)
# How it was run: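 This counterscreen uses HEK293 cells expressing the GIP/pGS-40F cGMP biosensor. Compound-treated cells are challenged with 50 uM sodium nitroprusside, and the luciferase signal is compared before and after stimulation.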
# [10] = molecular target: Atrial natriuretic peptide receptor 1 (Homo sapiens) (UniProt P16066); assay: Natriuretic polypeptide receptor (hNpr1) antagonism - Pilot screen (AID 1347049; calls by dose curve;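 further: agonist-evoked cGMP luminescence read 20 min after hNppA addition; series mostly up to about 58 µM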)
# How it was run: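 HEK293 cells expressing hNpr1 and GloSensor cGMP luciferase, 1500/well, loaded with 2% GloSensor reagent 2 h, compound 30 min at room temperature; luminescence read before and 20 min after 0.1 nM hNppA stimulation.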
# [11] = molecular target: Atrial natriuretic peptide receptor 2 (Homo sapiens) (UniProt P20594); assay: Natriuretic polypeptide receptor (hNpr2) antagonism - Pilot subtype selectivity assay (AID 1347050; calls by dose curve)
# How it was run: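 HEK293 cells expressing hNpr2 and a GloSensor cGMP luciferase sensor, 1500/well, preloaded 2 h with 2% GloSensor reagent, compound 30 min, then 1 nM hNppC for 20 min. Antagonism from luminescence after versus baseline pre-read; LOPAC in 1:5 titrations.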
# Hexokinase-4 (Homo sapiens) + Glucokinase regulatory protein (Homo sapiens), sequence (P35557 whole entry, looked up): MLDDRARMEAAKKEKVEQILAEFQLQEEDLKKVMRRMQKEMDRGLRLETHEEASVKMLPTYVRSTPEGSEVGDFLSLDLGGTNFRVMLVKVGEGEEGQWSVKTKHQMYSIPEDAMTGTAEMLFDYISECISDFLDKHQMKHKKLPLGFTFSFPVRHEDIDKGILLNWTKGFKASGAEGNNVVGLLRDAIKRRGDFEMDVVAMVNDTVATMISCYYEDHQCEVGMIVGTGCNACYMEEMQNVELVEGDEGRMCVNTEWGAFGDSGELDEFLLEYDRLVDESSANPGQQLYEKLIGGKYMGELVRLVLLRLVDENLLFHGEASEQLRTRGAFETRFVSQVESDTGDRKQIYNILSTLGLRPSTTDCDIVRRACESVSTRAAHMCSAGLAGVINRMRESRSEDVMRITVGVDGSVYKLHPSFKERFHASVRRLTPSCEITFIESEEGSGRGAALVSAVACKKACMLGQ
# Hexokinase-4 (Homo sapiens) + Glucokinase regulatory protein (Homo sapiens), sequence (Q14397 whole entry, looked up): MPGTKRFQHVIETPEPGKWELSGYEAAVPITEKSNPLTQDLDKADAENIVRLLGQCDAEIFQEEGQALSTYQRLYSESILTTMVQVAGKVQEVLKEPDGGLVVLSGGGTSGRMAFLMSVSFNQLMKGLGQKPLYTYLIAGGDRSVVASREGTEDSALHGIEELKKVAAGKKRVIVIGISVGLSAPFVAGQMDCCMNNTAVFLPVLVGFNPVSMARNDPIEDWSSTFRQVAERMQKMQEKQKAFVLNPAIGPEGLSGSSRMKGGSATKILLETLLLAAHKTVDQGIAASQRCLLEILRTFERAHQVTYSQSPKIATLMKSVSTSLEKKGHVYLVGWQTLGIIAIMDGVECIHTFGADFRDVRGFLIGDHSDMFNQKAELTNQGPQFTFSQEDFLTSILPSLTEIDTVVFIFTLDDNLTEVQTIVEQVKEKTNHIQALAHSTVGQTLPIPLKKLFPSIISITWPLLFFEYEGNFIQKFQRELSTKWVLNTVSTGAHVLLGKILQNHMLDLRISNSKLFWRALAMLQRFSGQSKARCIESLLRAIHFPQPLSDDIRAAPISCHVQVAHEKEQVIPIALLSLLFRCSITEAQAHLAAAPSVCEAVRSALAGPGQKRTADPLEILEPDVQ
# Atrial natriuretic peptide receptor 1 (Homo sapiens), sequence (P16066 whole entry, looked up): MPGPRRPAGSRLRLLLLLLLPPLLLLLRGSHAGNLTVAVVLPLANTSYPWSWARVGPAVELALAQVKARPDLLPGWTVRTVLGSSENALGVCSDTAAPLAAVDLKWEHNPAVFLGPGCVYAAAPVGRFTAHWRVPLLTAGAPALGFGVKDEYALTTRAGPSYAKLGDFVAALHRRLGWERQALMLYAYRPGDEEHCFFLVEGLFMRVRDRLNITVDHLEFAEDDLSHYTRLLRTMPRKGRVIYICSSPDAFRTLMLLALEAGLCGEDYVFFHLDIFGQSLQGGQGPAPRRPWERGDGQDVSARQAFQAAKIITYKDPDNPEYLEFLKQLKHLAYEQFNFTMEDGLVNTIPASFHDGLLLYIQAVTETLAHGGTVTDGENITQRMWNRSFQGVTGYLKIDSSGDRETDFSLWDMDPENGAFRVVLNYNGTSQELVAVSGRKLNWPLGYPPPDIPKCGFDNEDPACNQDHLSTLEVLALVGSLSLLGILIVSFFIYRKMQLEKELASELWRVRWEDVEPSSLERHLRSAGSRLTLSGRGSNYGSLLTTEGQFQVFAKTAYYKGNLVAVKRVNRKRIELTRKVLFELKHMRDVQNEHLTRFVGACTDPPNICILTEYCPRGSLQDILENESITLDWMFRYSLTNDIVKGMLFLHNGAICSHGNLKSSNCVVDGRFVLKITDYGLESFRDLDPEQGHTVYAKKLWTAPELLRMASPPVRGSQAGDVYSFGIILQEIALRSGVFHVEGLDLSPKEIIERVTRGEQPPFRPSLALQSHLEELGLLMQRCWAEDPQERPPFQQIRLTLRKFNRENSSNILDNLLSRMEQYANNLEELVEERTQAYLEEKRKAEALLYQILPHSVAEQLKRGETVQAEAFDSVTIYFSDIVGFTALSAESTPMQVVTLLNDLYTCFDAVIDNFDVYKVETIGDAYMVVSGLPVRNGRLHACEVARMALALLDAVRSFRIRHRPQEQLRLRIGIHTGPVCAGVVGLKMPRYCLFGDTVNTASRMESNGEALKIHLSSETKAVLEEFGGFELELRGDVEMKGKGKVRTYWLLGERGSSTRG
# Atrial natriuretic peptide receptor 2 (Homo sapiens), sequence (P20594 whole entry, looked up): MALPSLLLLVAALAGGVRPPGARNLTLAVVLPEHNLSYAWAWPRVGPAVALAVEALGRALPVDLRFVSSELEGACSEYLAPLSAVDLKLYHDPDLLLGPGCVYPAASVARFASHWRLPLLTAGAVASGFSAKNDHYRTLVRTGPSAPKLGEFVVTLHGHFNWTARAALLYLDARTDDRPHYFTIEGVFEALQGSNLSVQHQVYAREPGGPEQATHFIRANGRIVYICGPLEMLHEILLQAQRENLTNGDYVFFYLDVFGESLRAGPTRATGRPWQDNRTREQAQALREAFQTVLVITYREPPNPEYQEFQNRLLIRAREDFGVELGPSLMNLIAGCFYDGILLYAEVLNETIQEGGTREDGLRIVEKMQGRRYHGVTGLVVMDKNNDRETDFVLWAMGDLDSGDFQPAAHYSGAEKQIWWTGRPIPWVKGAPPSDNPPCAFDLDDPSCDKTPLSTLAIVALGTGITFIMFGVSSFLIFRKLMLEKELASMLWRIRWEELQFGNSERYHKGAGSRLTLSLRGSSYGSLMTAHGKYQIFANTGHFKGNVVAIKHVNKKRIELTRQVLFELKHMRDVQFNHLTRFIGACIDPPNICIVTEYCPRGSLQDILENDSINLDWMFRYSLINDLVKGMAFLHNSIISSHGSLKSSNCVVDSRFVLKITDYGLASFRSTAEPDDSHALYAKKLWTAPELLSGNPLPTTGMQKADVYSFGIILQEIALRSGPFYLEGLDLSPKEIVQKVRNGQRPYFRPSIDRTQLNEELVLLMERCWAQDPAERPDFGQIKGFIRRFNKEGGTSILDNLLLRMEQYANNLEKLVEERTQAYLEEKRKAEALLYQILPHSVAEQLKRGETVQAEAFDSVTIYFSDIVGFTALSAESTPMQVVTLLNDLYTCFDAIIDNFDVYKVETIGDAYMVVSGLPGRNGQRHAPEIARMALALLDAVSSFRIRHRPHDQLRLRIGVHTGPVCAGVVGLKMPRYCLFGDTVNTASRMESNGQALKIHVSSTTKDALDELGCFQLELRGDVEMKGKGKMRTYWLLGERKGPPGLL
smiles,measurement,setting,value
CCCCCCCCCCCCCCCC(=O)O,max response,[1],2.07%
same,max response,[2],-2.84%
same,outcome,[3],inactive
same,outcome,[4],inactive
same,Potency,[5],inactive
same,Potency,[6],inactive
same,Potency,[7],inactive
COc1cc(C(=S)N2CCOCC2)ccc1O,max response,[1],19.6%
same,outcome,[4],inactive
same,Potency,[5],inactive
same,Potency,[6],inactive
same,Potency,[7],inactive
O=C(N/N=C/c1ccc([N+](=O)[O-])o1)c1ccc(O)cc1,Potency,[1],1.12 µM (active)
same,outcome,[4],inactive
same,Potency,[5],inactive
same,Potency,[6],inactive
NC(=S)N/N=C/c1cccnc1,max response,[1],-11.6%
same,outcome,[4],inactive
same,Potency,[5],inactive
same,Potency,[7],inactive
N#C/C(=C1\SCC(c2ccccc2Cl)S1)n1ccnc1 (stereo not given),max response,[1],17.4%
same,outcome,[4],inactive
same,Potency,[5],inactive
same,Potency,[6],inactive
COc1ccccc1N1CCN(CCCCNC(=O)c2ccc(-c3ccc(C(C)=O)cc3)cc2)CC1,max response,[1],3.48%
same,outcome,[4],inactive
same,Potency,[5],inactive
same,Potency,[6],inactive
NC(N)=NCc1cccc(I)c1,outcome,[8],inactive
same,max response,[1],10% and 7.9%
same,outcome,[4],inactive
same,Potency,[5],inactive
same,Potency,[7],inactive
same,outcome,[9],inactive
same,outcome,[10],inactive
same,outcome,[11],inactive
CC(C)(C)CC(C)(C)c1ccc(O)c(-n2nc3ccccc3n2)c1,max response,[1],-5.06%
same,max response,[2],-13.9%
same,outcome,[4],inactive
same,Potency,[5],inactive
same,Potency,[6],inactive
same,Potency,[7],inactive
CC(=O)OCC(=O)[C@H]1CC[C@H]2[C@@H]3CCC4=CC(=O)CC[C@]4(C)[C@H]3CC[C@]12C,max response,[1],-7.41%
same,outcome,[4],inactive
same,Potency,[5],inactive
same,Potency,[6],inactive
same,Potency,[7],7.31 µM (active)
CN1CCc2cccc3c2[C@H]1Cc1ccc(O)c(O)c1-3,Potency,[1],3.98 µM (active)
same,outcome,[4],inactive
same,Potency,[5],inactive
same,Potency,[6],inactive
O=C(O)CCC(=O)Nc1ccc(S(=O)(=O)Nc2nccs2)cc1,outcome,[4],inactive
same,Potency,[5],inactive
same,Potency,[6],inactive
same,Potency,[7],inactive
O=[N+]([O-])c1cccc(S(=O)(=O)NCCNS(=O)(=O)c2cccc([N+](=O)[O-])c2)c1,max response,[1],1.36%
same,outcome,[4],inactive
same,Potency,[5],inactive
same,Potency,[6],inactive
same,Potency,[7],inactive
CN(C)CCC[C@@]1(c2ccc(F)cc2)OCc2cc(C#N)ccc21,max response,[1],-8.84%
same,outcome,[4],inactive
same,Potency,[5],inactive
same,Potency,[6],inactive
same,Potency,[7],inactive
CC(C)[C@@H]1CC[C@@H](C)CC1=O,max response,[1],-7.98%
same,outcome,[4],inactive
same,Potency,[5],inactive
same,Potency,[6],inactive
same,Potency,[7],inactive
